Experimental data: PubChem BioAssay (NCATS)
Inconclusive results are not listed. Active and inactive are the calls of the source. Unless noted, calls follow the shape of the dose curve; as a rule, active = well fitted inhibition curve with a large enough effect; inconclusive = small, poorly fitted or top-dose-only effect; inactive = flat fitted curve, though single readings scatter. Where a SMILES comes first, the peptide text is derived from it. Bridges are numbered along the chain shown (N, C = ends). [ ]: non-standard residue; d: D form. The star is where a group is joined. X1 = CCC(C)C(N)C1=NC(C(=O)*)CS1; dOrn = NCCC[C@@H](N)C(=O)O

What was measured:
[1] = qHTS drug screen for cell cycle checkpoint inhibitors in PARPi-resistant BRCA-mutant ovarian cancer cell lines. (AID 1963452; calls by dose curve); details: PEO1/OlaR viability, CellTiter-Glo luminescence, 96 h, stronger effect = lower value
How it was run: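 PEO1, PEO4 and PEO1/OlaR ovarian cancer cells, 600 per well, exposed 96 h at 37C to a dilution series. Viability read by CellTiter-Glo luminescence, normalized to DMSO and empty wells; activity summarized as Z-AUC.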

[2] = qHTS profiling for inhibitors of Plasmodium falciparum proliferation (AID 504749); also: nearly all actives have a fitted effect of over 60% in size; also: potency is read from the fitted curve at half-maximal effect;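 as to activity, negative = inhibition: 0% = DMSO vehicle and full inhibition = artemisinin control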; details: P. falciparum in erythrocytes, SYBR Green DNA, 72 h
How it was run: (§1)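 Parasite proliferation within erythrocytes, 72 h exposure. Endpoint: SYBR Green I fluorescence after overnight lysis at room temperature. Controls: 0.29 uM artemisinin, DMSO.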

[3] = system: 3D7; experiment: as above; details: P. falciparum in erythrocytes, SYBR Green DNA, 72 h; series mostly up to 28.7 µM
How it was run: as §1

[4] = system: 7G8; experiment: as above; details: P. falciparum in erythrocytes, SYBR Green DNA, 72 h; series mostly up to 28.7 µM
How it was run: as §1

[5] = system: AA1029; experiment: as above; details: P. falciparum in erythrocytes, SYBR Green DNA, 72 h; series mostly up to 28.7 µM
How it was run: as §1

[6] = system: AS120; experiment: as above; details: P. falciparum in erythrocytes, SYBR Green DNA, 72 h; series mostly up to 28.7 µM
How it was run: as §1

[7] = system: ATS189; experiment: as above; details: P. falciparum in erythrocytes, SYBR Green DNA, 72 h; series mostly up to 28.7 µM
How it was run: as §1

[8] = system: ATS95; experiment: as above; details: P. falciparum in erythrocytes, SYBR Green DNA, 72 h; series mostly up to 28.7 µM
How it was run: as §1

[9] = system: C2A; experiment: as above; details: P. falciparum in erythrocytes, SYBR Green DNA, 72 h; series mostly up to 28.7 µM
How it was run: as §1

[10] = system: CP185; experiment: as above; details: P. falciparum in erythrocytes, SYBR Green DNA, 72 h; series mostly up to 28.7 µM
How it was run: as §1

[11] = system: CP191; experiment: as above; details: P. falciparum in erythrocytes, SYBR Green DNA, 72 h; series mostly up to 28.7 µM
How it was run: as §1

[12] = system: CP192; experiment: as above; details: P. falciparum in erythrocytes, SYBR Green DNA, 72 h; series mostly up to 28.7 µM
How it was run: as §1

[13] = system: CP194; experiment: as above; details: P. falciparum in erythrocytes, SYBR Green DNA, 72 h; series mostly up to 28.7 µM
How it was run: as §1

[14] = system: CP201; experiment: as above; details: P. falciparum in erythrocytes, SYBR Green DNA, 72 h; series mostly up to 28.7 µM
How it was run: as §1

[15] = system: CP203; experiment: as above; details: P. falciparum in erythrocytes, SYBR Green DNA, 72 h; series mostly up to 28.7 µM
How it was run: as §1

[16] = system: CP211; experiment: as above; details: P. falciparum in erythrocytes, SYBR Green DNA, 72 h; series mostly up to 28.7 µM
How it was run: as §1

[17] = system: CP215; experiment: as above; details: P. falciparum in erythrocytes, SYBR Green DNA, 72 h; series mostly up to 28.7 µM
How it was run: as §1

[18] = system: CP217; experiment: as above; details: P. falciparum in erythrocytes, SYBR Green DNA, 72 h; series mostly up to 28.7 µM
How it was run: as §1

[19] = system: CP237; experiment: as above; details: P. falciparum in erythrocytes, SYBR Green DNA, 72 h; series mostly up to 28.7 µM
How it was run: as §1

[20] = system: CP238; experiment: as above; details: P. falciparum in erythrocytes, SYBR Green DNA, 72 h; series mostly up to 28.7 µM
How it was run: as §1

[21] = measured here: PEO1 parental Z-AUC
[22] = at 28.7 µM (top of the series), parasite line A
[23] = at 28.7 µM (top of the series), parasite line B

CC1=C(/C=C/C(C)=C/C=C/C(C)=C/C=C/C=C(C)/C=C/C=C(C)/C=C/C2=C(C)CCCC2(C)C)C(C)(C)CCC1
inactive: Z-AUC [1] 1.77 | activity, negative = inhibition [2, 22] 0.195% | activity, negative = inhibition [2, 23] -0.801% | Potency [3] | Potency [4] | Potency [5] | Potency [6] | Potency [7] | Potency [8] | Potency [9] | Potency [10] | Potency [11] | Potency [12] | Potency [13] | Potency [14] | Potency [15] | Potency [16] | Potency [17] | Potency [18] | Potency [19] | Potency [20]
0.804: Z-AUC ([1]; measured here: PEO4 Z-AUC)
1.11: Z-AUC [1, 21]

C=CCSSSCC=C
inactive: activity, negative = inhibition [2, 22] 1.87% | activity, negative = inhibition [2, 23] 3.6% | Potency [3] | Potency [4] | Potency [5] | Potency [6] | Potency [7] | Potency [8] | Potency [9] | Potency [10] | Potency [11] | Potency [12] | Potency [13] | Potency [14] | Potency [15] | Potency [16] | Potency [17] | Potency [18] | Potency [19] | Potency [20]

COC(F)(F)C(Cl)Cl
inactive: activity, negative = inhibition [2, 22] 16.9% | activity, negative = inhibition [2, 23] -4.97% | Potency [3] | Potency [4] | Potency [5] | Potency [6] | Potency [7] | Potency [8] | Potency [9] | Potency [10] | Potency [11] | Potency [12] | Potency [13] | Potency [14] | Potency [15] | Potency [16] | Potency [17] | Potency [18] | Potency [19] | Potency [20]

COC(=O)[C@H]1[C@H]2C[C@@H]3c4[nH]c5ccccc5c4CCN3C[C@H]2C[C@@H](OC(=O)c2cc(OC)c(OC)c(OC)c2)[C@@H]1OC
active: Potency ([2]; parasite line A) 355 nM | Potency ([2]; parasite line B) 631 nM | Potency [3] 891 nM | Potency [4] 50.1 nM | Potency [5] 282 nM | Potency [6] 199 nM | Potency [7] 708 nM | Potency [8] 398 nM | Potency [9] 282 nM | Potency [10] 398 nM | Potency [11] 398 nM | Potency [12] 338 nM | Potency [13] 536 nM | Potency [14] 849 nM | Potency [15] 536 nM | Potency [16] 601 nM | Potency [17] 757 nM | Potency [18] 355 nM | Potency [19] 126 nM | Potency [20] 355 nM

CC(C)C(=O)OCC(=O)[C@@]12O[C@H](C3CCCCC3)O[C@@H]1C[C@H]1[C@@H]3CCC4=CC(=O)C=C[C@]4(C)[C@H]3[C@@H](O)C[C@@]12C
inactive: Z-AUC [1] -0.223
0.238: Z-AUC [1, 21]
-0.69: Z-AUC ([1]; measured here: PEO4 Z-AUC)

CCc1nc(C(N)=O)c(Nc2ccc(N3CCC(N4CCN(C)CC4)CC3)c(OC)c2)nc1NC1CCOCC1
inactive: Z-AUC [1] 1.23
0.97: Z-AUC [1, 21]
0.904: Z-AUC ([1]; measured here: PEO4 Z-AUC)

CCCC(=O)O[C@]1(C(=O)CCl)[C@H](C)C[C@@H]2[C@H]3CCC4=CC(=O)C=C[C@]4(C)[C@@]3(F)C(=O)C[C@@]21C
active: Potency ([2]; parasite line A) 1410 nM | Potency ([2]; parasite line B) 2240 nM | Potency [3] 2510 nM | Potency [4] 2510 nM | Potency [5] 2820 nM | Potency [6] 3160 nM | Potency [7] 2820 nM | Potency [8] 3550 nM | Potency [9] 3550 nM | Potency [10] 3160 nM | Potency [11] 891 nM | Potency [12] 4780 nM | Potency [13] 3010 nM | Potency [14] 3790 nM | Potency [15] 4780 nM | Potency [16] 1510 nM | Potency [17] 3790 nM | Potency [18] 3160 nM | Potency [19] 3550 nM | Potency [20] 3980 nM

CCCCC/C=C\C/C=C\CCCCCCCC(=O)O
inactive: activity, negative = inhibition [2, 22] 6.83% | activity, negative = inhibition [2, 23] 5.9% | Potency [3] | Potency [4] | Potency [5] | Potency [6] | Potency [7] | Potency [8] | Potency [9] | Potency [10] | Potency [11] | Potency [12] | Potency [13] | Potency [14] | Potency [15] | Potency [16] | Potency [17] | Potency [18] | Potency [19] | Potency [20]

OC[C@H]1O[C@@H](Oc2cc(O)cc(/C=C/c3ccc(O)cc3)c2)[C@H](O)[C@@H](O)[C@@H]1O
1.47: Z-AUC ([1]; measured here: PEO4 Z-AUC)
inactive: Z-AUC [1] 1.9
1.63: Z-AUC [1, 21]

CCOC(=O)[C@H]1O[C@@H]1C(=O)N[C@@H](CC(C)C)C(=O)NCCC(C)C
0.731: Z-AUC [1, 21]
0.891: Z-AUC ([1]; measured here: PEO4 Z-AUC)
inactive: Z-AUC [1] -0.23

O=C(Nc1cccnn1)N1CCC(=Cc2cccc(Oc3ccc(C(F)(F)F)cn3)c2)CC1
-0.803: Z-AUC ([1]; measured here: PEO4 Z-AUC)
inactive: Z-AUC [1] -0.753
-0.539: Z-AUC [1, 21]

CC1(C)O[C@@H]2C[C@H]3[C@@H]4CCC5=CC(=O)C=C[C@]5(C)[C@H]4[C@@H](O)C[C@]3(C)[C@]2(C(=O)CO)O1
inactive: Z-AUC [1] 0.315
0.804: Z-AUC ([1]; measured here: PEO4 Z-AUC)
1.46: Z-AUC [1, 21]

CC1(C)S[C@@H]2[C@H](NC(=O)[C@@H](NC(=O)N3CCNC3=O)c3ccccc3)C(=O)N2[C@H]1C(=O)O
inactive: activity, negative = inhibition ([2]; at 12.8 µM (top of the series), parasite line A) 9.18% | activity, negative = inhibition ([2]; at 12.8 µM (top of the series), parasite line B) -0.988% | Potency [3] | Potency [4] | Potency [5] | Potency [6] | Potency [7] | Potency [8] | Potency [9] | Potency [10] | Potency [11] | Potency [12] | Potency [13] | Potency [14] | Potency [15] | Potency [16] | Potency [17] | Potency [18] | Potency [19] | Potency [20]

CCN(c1cc(C#CCN2CCOCC2)cc(C(=O)NCc2c(C)cc(C)[nH]c2=O)c1C)C1CCC(N(C)CCOC)CC1 (configuration not stated)
1.88: Z-AUC [1, 21]
inactive: Z-AUC [1] 0.159
1.36: Z-AUC ([1]; measured here: PEO4 Z-AUC)

CCC(C)C(N)C1=NC(C(=O)N[C@@H](CC(C)C)C(=O)N[C@H](CCC(=O)O)C(=O)N[C@H](C(=O)N[C@H]2CCCCNC(=O)[C@H](CC(N)=O)NC(=O)[C@@H](CC(=O)O)NC(=O)[C@H](Cc3cnc[nH]3)NC(=O)[C@@H](Cc3ccccc3)NC(=O)[C@H]([C@@H](C)CC)NC(=O)[C@@H](CCCN)NC2=O)[C@@H](C)CC)CS1 (some centres not stated) (X1-L[dE]IK[dOrn]I[dF]H[dD]N; lactam 4-C)
0.703: Z-AUC ([1]; measured here: PEO4 Z-AUC)
1.01: Z-AUC [1, 21]
inactive: Z-AUC [1] 0.134

Cc1nn(C)c(COc2ccc(N3CCN(S(=O)(=O)N(C)C)CC3)cc2)c1-c1cccc2c(CCCOc3cccc4ccccc34)c(C(=O)O)n(CCN3CCOCC3)c12
0.53: Z-AUC ([1]; measured here: PEO4 Z-AUC)
0.77: Z-AUC [1, 21]
inactive: Z-AUC [1] 0.0442

O=C(NC[C@H](O)CN1CCc2ccccc2C1)c1cc(NC2COC2)ncn1
0.347: Z-AUC ([1]; measured here: PEO4 Z-AUC)
0.62: Z-AUC [1, 21]
inactive: Z-AUC [1] 0.421

O=C(C1CC1)N1CC[C@@H](Cc2n[nH]c(=O)n2-c2ccc(-c3ccc4occc4c3)cc2)C1
0.425: Z-AUC ([1]; measured here: PEO4 Z-AUC)
0.792: Z-AUC [1, 21]
inactive: Z-AUC [1] 1.31

NS(=O)(=O)NCCNc1nonc1C(=Nc1ccc(F)c(Br)c1)NO
inactive: Z-AUC [1] 1.03
0.698: Z-AUC [1, 21]
1.08: Z-AUC ([1]; measured here: PEO4 Z-AUC)

O=c1ccn([C@@H]2O[C@H](CO)[C@@H](O)[C@H]2O)c(=O)[nH]1
1.05: Z-AUC [1, 21]
0.867: Z-AUC ([1]; measured here: PEO4 Z-AUC)
inactive: Z-AUC [1] 1.3
